PubChem BioAssay AID504766 (The Scripps Research Institute Molecular Screening Center, 2011)
Screen size: about 340,000 compounds; about 3,400 (1%) were called active.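 Rule for the calls: active = inhibition above the mean over all tested compounds plus 3 SD (cut at about 4.2% in these data); inactive = the rest.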 For the sample, actives were picked, then their nearest neighbours and some compounds at random.

biological target: Nuclear receptor subfamily 0 group B member 1 (Homo sapiens) (UniProt P51843); assay: DAX1 (NR0B1) inhibitors, primary screen, cell-based, HEK293, Gal4-DAX1, luciferase luminescence (AID 504766); conditions: HEK293 Gal4-DAX1 luciferase reporter, at 6.75 µM, active compounds read high;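 note: 0% = DAX1-transfected cells with DMSO and 100% = empty-vector control cells with DMSO; inhibition shows as a rise in luminescence from relieved DAX1 repression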
Sequence (P51843 207-470 limits assumed): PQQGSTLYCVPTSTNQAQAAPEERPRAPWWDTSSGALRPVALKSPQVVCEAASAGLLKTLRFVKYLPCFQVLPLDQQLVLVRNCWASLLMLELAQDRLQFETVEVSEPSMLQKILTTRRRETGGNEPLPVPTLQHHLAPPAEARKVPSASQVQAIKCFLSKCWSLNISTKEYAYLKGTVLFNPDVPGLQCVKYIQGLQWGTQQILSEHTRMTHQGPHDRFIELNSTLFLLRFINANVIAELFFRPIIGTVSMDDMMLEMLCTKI

Compound	inhibition
c1ccc2cc(OCCN3CCCC3)ccc2c1	0.12% (inactive)
COc1ccc(-c2csc3nc(-c4ccccc4F)oc(=O)c23)cc1OC	-1.37% (inactive)
COc1cc(SC)ccc1C(=O)NCCOc1ccccc1Cl	4.52% (active)
Cn1c(=O)n(C)c2cc(C(=O)Nc3ccc(Br)cc3)ccc21	4.79% (active)
CN1CCn2cnc(C(=O)NCC(=O)OC(C)(C)C)c2C1=O	0.48% (inactive)
Cc1onc(-c2ccccc2)c1-c1nnc(COC(=O)c2ccc(N(C)C)cc2)o1	-0.6% (inactive)
COc1ccc(-n2c(-c3ccc(Cl)cc3)n[nH]c2=S)c(OC)c1	0.25% (inactive)
C[C@H](CO)N1C[C@H](C)[C@@H](CN(C)C(=O)c2cccc(F)c2)Oc2cc(-c3cncnc3)ccc2S1(=O)=O	1.05% (inactive)
C[C@@H]1CN([C@H](C)CO)C(=O)c2cc(-c3ccc(F)cc3)cnc2O[C@H]1CN(C)C(=O)c1ccc(F)cc1	-1.22% (inactive)
Cc1cc(NC(=O)c2cc3ccccc3o2)no1	0.08% (inactive)
C[C@H]1CN(c2ccc(Br)cc2)C(=O)[C@@H]1CC(=O)Nc1ccc(Br)cc1	0.61% (inactive)
C=CCn1nc(C(=O)OCC)cc1-c1sc(NC(=O)c2ccccc2)nc1C	-1.54% (inactive)
C[C@H]1Cn2cnc(C(=O)N[C@@H](Cc3c[nH]c4ccccc34)C(=O)OC(C)(C)C)c2C(=O)N1	0.77% (inactive)
CCOC(=O)C1=C(C)c2ccccc2OC1(C)C(=O)OCC (configuration not stated)	0.33% (inactive)
Cc1cccc(OCCC(=O)Nc2ccccc2C(N)=O)c1	-0.79% (inactive)
c1ccc(-c2cc(-c3ccccc3)[nH]n2)cc1	5.19% (active)
C[C@@H]1CN([C@@H](C)CO)C(=O)c2cc(Br)cnc2O[C@H]1CN(C)Cc1ccc(-c2ccccc2)cc1	0% (inactive)
CCOc1ccc2sc(NS(=O)(=O)c3ccc(N)cc3)nc2c1	2.57% (inactive)
COc1ccc(-c2noc(CCC(=O)N3CCN(c4cccc(C)c4)CC3)n2)cc1	0.39% (inactive)
O=C(CCN1CCCCC1)Nc1ccc(F)c(F)c1	0.27% (inactive)
O=C1c2ccccc2C(=O)c2c1cccc2N1CCN(CCO)CC1	0% (inactive)
O=C(Nc1cc(S(=O)(=O)N2CCOCC2)ccc1Cl)c1cc(=O)c2ccccc2o1	-1.1% (inactive)
CC(C#N)(NC(=O)CN1CCN(S(=O)(=O)c2cc(C(F)(F)F)ccc2Cl)CC1)C1CC1 (configuration not stated)	4.49% (active)

Compound	inhibition
CC1(C)CC(=O)C(CC(=O)N2CCC(Cc3ccccc3)CC2)C(=O)C1	3.82% (inactive)
Cc1cc(OCC(=O)Nc2nccs2)c2c(C)c(C)c(=O)oc2c1	0.98% (inactive)
CN(C)/C=C(/C(=O)c1ccc(Cl)c(Cl)c1)c1nnnn1-c1ccccc1	8.45% (active)
CCc1ccccc1NC(=O)CN(c1ccc(OC)cc1OC)S(=O)(=O)c1ccccc1[N+](=O)[O-]	5.44% (active)
N#CCCN(C(=O)Nc1ccc(Cl)c(Cl)c1)C1CCCCC1	1.35% (inactive)
CCN1CCN(CCNC(=O)c2ccc3c(c2)NC(=O)/C(=C\c2cccc(Cl)c2)S3)CC1	-0.42% (inactive)
NC(=O)C1(Nc2ccc([N+](=O)[O-])cc2)CCCC1	-1.28% (inactive)
COc1ccc2c(c1)CCCO[C@]21O[C@H](CCO)C[C@H](O)[C@H]1O	0.36% (inactive)
CNC(=O)C1CN(C(=O)c2cccc(S(=O)(=O)N3CCc4ccccc43)c2)c2ccccc2O1 (configuration not stated)	-2.16% (inactive)
C[C@H](CO)N1C[C@H](C)[C@H](CN(C)C(=O)Nc2ccc3c(c2)OCO3)Oc2ncc(Br)cc2C1=O	2.47% (inactive)
CCOC(=O)C1CCN(C(=O)c2ccc3c(=O)n4nc(Nc5ccccc5CC)sc4nc3c2)CC1	-2.28% (inactive)
Cc1ccc(NC(=O)CN(C)CC(=O)Nc2cccc(F)c2)cc1[N+](=O)[O-]	-3.16% (inactive)
Cc1nnc(SCc2nc3ccccc3nc2C)s1	0.55% (inactive)
CCOC(=O)c1ccc(NC(=S)Nc2cc(C)cc(C)n2)cc1	1.42% (inactive)
C=CCOc1ccccc1CNn1c(C)n[nH]c1=S	0.12% (inactive)
O=C(OCc1cn([C@H]2C[C@H](c3ccccc3)N(C(=O)c3cccs3)C[C@@H]2O)nn1)c1ccccc1	-0.83% (inactive)
CCn1nnnc1SCC(=O)c1ccc(C)cc1C	-0.2% (inactive)
Cc1cc(OCc2cc(C(=O)NCc3cc(C(C)C)no3)no2)cc(C)c1Cl	7.06% (active)
O=C(CC12CC3CC(CC(C3)C1)C2)NCc1ccco1	-0.86% (inactive)
COc1ccc(-c2ccc(CN3C(CC(C)C)C(=O)N(Cc4cn(CC5CCCCC5)nn4)CCS3(=O)=O)cc2)cc1 (configuration not stated)	1.23% (inactive)
CC(NC(=O)c1cc(=O)[nH]c2ccccc12)c1ccc(F)cc1F (configuration not stated)	0.16% (inactive)
O[C@@H]1C[C@H](c2ccccc2)N(Cc2cccs2)C[C@H]1n1cc(C2CC2)nn1	1.9% (inactive)
Cc1cc(C)n(-c2nc(O)cc(=O)[nH]2)n1	4.76% (active)

Compound	inhibition
CC(CCc1ccccc1)NC(=O)c1ccc(Br)o1 (configuration not stated)	-0.46% (inactive)
CN(C)C(CNC(=O)c1cccc(S(=O)(=O)N2CCc3ccccc3C2)c1)c1ccccc1 (configuration not stated)	-0.17% (inactive)
O=C(Nc1ncccc1O)c1ccc(S(=O)(=O)N2CCCCCC2)cc1	1.6% (inactive)
COc1ccc(NC(=O)COC(=O)C2COc3ccccc3O2)cc1 (configuration not stated)	0.47% (inactive)
O=C(CN1CCN(Cc2ccccc2)CC1)NC(c1ccccc1)c1ccccc1	-1.74% (inactive)
COc1ccc(C(CNC(=O)CSc2ccccc2)N2CCOCC2)cc1 (configuration not stated)	1.43% (inactive)
N#CCCN1CCN(S(=O)(=O)c2ccc(S(=O)(=O)N3CCCC3)cc2)CC1	2.37% (inactive)
O=[N+]([O-])c1cc(Cl)cc(/C=N/NC(=S)Nc2cc(S(=O)(=O)N3CCOCC3)ccc2Cl)c1O	4.75% (active)
O=C(C[C@H]1C[C@H]2c3cc(NS(=O)(=O)c4ccc(F)cc4)ccc3O[C@H]2[C@H](CO)O1)NCc1cc(F)ccc1F	-0.52% (inactive)
C[C@H]1CN([C@@H](C)CO)C(=O)CCCn2cc(nn2)CO[C@@H]1CN(C)S(=O)(=O)c1cccc(C#N)c1	-0.32% (inactive)
O=C(NNC(=O)c1ccc2ccccc2c1)c1ccc(Cl)cc1	-1.29% (inactive)
COc1ccc(Cn2c(=O)oc3ccccc32)cc1	0.51% (inactive)
CC(C)N=C1CCCC1C(=S)SSC(=S)C1CCCC1=NC(C)C (configuration not stated)	-3.43% (inactive)
C[C@H](CO)N1C[C@H](C)[C@@H](CN(C)S(=O)(=O)c2ccc(F)cc2)OCc2cnnn2CCCC1=O	0.91% (inactive)
CSc1ncnc2c1ncn2CCCNCC1CCCCC1	-0.19% (inactive)
N#Cc1c(NC(=O)CCCl)sc2c1CCCCC2	1.1% (inactive)
CC(=O)OCCC(C)C	5.92% (active)
CCOC(=O)CSc1nccc(N(C)C)c1C#N	0.68% (inactive)
COc1ccc(OC)c(/C=C/C(=O)c2ccc3c(c2)OCO3)c1	5.49% (active)
C[C@@H]1CN([C@@H](C)CO)C(=O)c2cc(NS(C)(=O)=O)ccc2O[C@@H](C)CCCCO[C@H]1CN(C)C(=O)Nc1ccc2c(c1)OCO2	0.65% (inactive)
COc1ccc(C(=O)NC2=NCCS2)c(OC)c1	0.9% (inactive)
OCCC1CN(Cc2cccc(OC3CCCC3)c2)CCN1Cc1ccsc1 (configuration not stated)	5.86% (active)
CN(Cc1ccccc1)C(=O)c1ccc(COc2ccccc2)cc1	0.19% (inactive)

Compound	inhibition
CCOC(=O)C=Cc1ccc(C(=O)OCC)[nH]1	-1.29% (inactive)
Cc1cccc(Oc2c([N+](=O)[O-])c(=O)n(C)c3ccccc23)c1	5.15% (active)
Nc1ccc2nn(-c3ccc(Cl)cc3)nc2c1	5.29% (active)
COc1ccc(S(=O)(=O)N(C)C)cc1NC(=O)COC(=O)c1n[nH]c2ccccc12	-0.33% (inactive)
Cc1nc2ccccn2c(=O)c1NC(=O)c1ccc(Br)o1	1.03% (inactive)
COc1ccc(OC)c(NC(=O)C2CCCN2S(=O)(=O)c2ccc3c(c2)CC(C)N3C(C)=O)c1 (configuration not stated)	1.18% (inactive)
COc1ccc(OC)c(-n2c(-c3ccn[nH]3)n[nH]c2=S)c1	4.83% (active)
O=[N+]([O-])c1ccc2oc(-c3cccc(O)c3)nc2c1	0.69% (inactive)
O=C(Nc1cccn(Cc2ccccc2Cl)c1=O)NC1CCCCC1	-1.6% (inactive)
COc1ccccc1CCNC(=O)c1cnccn1	0.75% (inactive)
CC(=O)NC(Cc1c[nH]c2ccccc12)C(=O)NCCc1ccccc1 (configuration not stated)	3.45% (inactive)
CCOC(=O)c1cc2c(nc1NC(=S)Nc1ccccc1)CC(C)(CC)OC2 (configuration not stated)	0.77% (inactive)
C[C@@H]1Cn2cnc(C(=O)Nc3ccc(CNC(=O)OC(C)(C)C)cc3)c2C(=O)N1	-0.54% (inactive)
OCC1OC(n2cnc3c(N4CCCC4)ncnc32)C(O)C1O (configuration not stated)	-0.3% (inactive)
CC1(C)C2CCC1(C)C(OC(=O)c1ccc(O)cc1)C2 (configuration not stated)	4.45% (active)
Fc1cccc(Cc2noc(CN3CCN(c4cnccn4)CC3)n2)c1	-1.08% (inactive)
Cc1noc(C)c1S(=O)(=O)N(C)C[C@H]1OCCCC[C@@H](C)Oc2ccc(NC(=O)CCCN(C)C)cc2C(=O)N([C@H](C)CO)C[C@@H]1C	0.48% (inactive)
COc1ccc(CN2C[C@H]3CON(C)[C@H]3C[C@H]2c2ccc(-c3cccc(F)c3)cc2)cc1	1.13% (inactive)
COc1ccc(C(=O)Nc2cccc(NC(=O)c3ccc(OC)cc3OC)n2)c(OC)c1	-0.74% (inactive)
CC(=O)C1C(c2ccc(Cl)cc2)c2c(n[nH]c2C)CC1(C)O (configuration not stated)	5.48% (active)
COc1ccc(-c2ccc3[nH]c4c(c3c2)CCN2C[C@H]3[C@H](C)ON(C)[C@H]3C[C@@H]42)cc1	-1.11% (inactive)
CN(CC(=O)O)C(=O)c1ccccc1	5.67% (active)
CCOC(=O)C1(C(F)(F)F)N=C(N(C)C)OC(N(C)C)=N1	5.05% (active)
